Reference: PubChem BioAssay (NCATS)
Values joined by “and” are separate entries in the source; they are usually repeats but may differ in a detail not shown here. Equal values may be shown once. Records with an inconclusive call do not appear. The source holds several records for some structures; these can differ, active in one and inactive in another. Active and inactive are the calls of the source. Calls follow the shape of the dose curve; as a rule, active = well fitted inhibition curve with a large enough effect; inconclusive = small, poorly fitted or top-dose-only effect; inactive = flat fitted curve, though single readings scatter.
% is scaled to controls: 0 for no effect and ±100 for the full control effect; potency is read from the fitted curve at half-maximal effect.

Each compound was assayed on KB-3-1 (assay: Cytotoxic Profiling of Annotated Libraries Using Quantitative High-Throughput Screening (AID 1296008; also: nearly all actives have a fitted effect of over 60% in size)). Conditions: Five cell lines viability, CellTiter-Glo ATP luminescence, 48-72 h; max response: stronger effect = lower value.
Source text: Cell-based phenotypic screening is a commonly used approach to discover biological pathways, novel drug targets, chemical probes and high-quality hit-to-lead molecules. Many hits identified from high-throughput screening campaign are ruled out through a series of follow-up potency, selectivity/specificity, and cytotoxicity assays. Prioritization of molecules with little or no cytotoxicity for a more in-depth downstream evaluation influence the future direction of projects, so cytotoxicity profiling of the screening libraries at early stage is essential for increasing the likelihood of candidate success. […] For the annotated library, we also examined the primary targets and mechanistic pathways regularly associated with cell death. To our knowledge, this is the first study to use high-throughput screening to profile large libraries for cytotoxicity assessment in both normal and cancer cell lines. In summary, the results generated here constitutes a valuable resource for the scientific community and provides insight on identifying cytotoxic compounds with particular mechanisms of action, and prioritizing compounds with suitable cytotoxicity profile for further evaluation.
A pintool (Kalypsys) was used to transfer 23 nL of compound solution to the 1536-well assay plates. After 48 or 72 hr incubation at 37 degree Celsius, 5% CO2 and 95% humidity, 2.5 uL of CellTiter-Glo (Promega) was dispensed into each well using a dispenser (Aspect Automation, St. Paul, MN) with solenoid valves (Lee Valves, Westbrook CT). Plates were left at room temperature for 10 min before imaging the ATP-coupled luminescence using a ViewLux microplate imager (PerkinElmer, Waltham, MA).
`O=c1[nH]cc(F)c(=O)[nH]1` was tested, and the max response was 22.7% (inactive) and -20.8% (inactive).
For `CCCCc1oc2ccccc2c1C(=O)c1cc(I)c(OCCN(CC)CC)c(I)c1`, the max response was -16.7% (inactive) and -5.99% (inactive) and -5.01% (inactive).
In the case of `CCC1(C)CC(=O)NC1=O` (stereo unspecified), the max response is reported as 7.96% (inactive) and 9.28% (inactive).
With `CN1C2CCC1CC(OC(=O)C(CO)c1ccccc1)C2` (stereo unspecified) the max response was 0.626% (inactive).
In the case of `Cn1cnc2c1c(=O)[nH]c(=O)n2C`, the Potency is reported as 20.9 µM (active) and the max response is reported as 6.57% (inactive).
For `Cc1cc(C(C)(C)C)cc(C)c1CC1=NCCN1`, the max response was 3.71% (inactive) and 6.55% (inactive).
In the case of `CC[N+](CC)(CC)CCOc1cccc(OCC[N+](CC)(CC)CC)c1OCC[N+](CC)(CC)CC`, the max response is reported as -10.5% (inactive) and -5.4% (inactive).
With `Nc1nc2c(ncn2COC(CO)CO)c(=O)[nH]1` the max response was 5.82% (inactive).
`OCCN1CCN(CCCN2c3ccccc3Sc3ccc(C(F)(F)F)cc32)CC1` was tested, and the Potency was 20.6 µM (active).
In the case of `CCOC(=O)C(C)(C)Oc1ccc(Cl)cc1`, the max response is reported as 9.24% (inactive) and 4.33% (inactive).
`COc1ccccc1N1CCN(CC(O)COc2cccc3ccccc23)CC1` (stereo unspecified) was tested, and the max response was 9.55% (inactive).
With `CN(CCOc1ccc(NS(C)(=O)=O)cc1)CCc1ccc(NS(C)(=O)=O)cc1` the max response was -3.43% (inactive).
For `Fc1ccc([C@@H]2CCNC[C@H]2COc2ccc3c(c2)OCO3)cc1`, the max response was -16.5% (inactive) and -9.57% (inactive).
In the case of `O=C(c1ccc(F)cc1)C1CCN(CCn2c(=O)[nH]c3ccccc3c2=O)CC1`, the max response is reported as -2.16% (inactive) and 6.29% (inactive).
`CN1C(C(=O)Nc2ccccn2)=C(O)c2ccccc2S1(=O)=O` was tested, and the max response was -1.54% (inactive) and -11.4% (inactive).
With `CC1(C)O[C@H]2CC(=O)OC[C@]23[C@H]2CC[C@@]4(C)[C@H](c5ccoc5)OC(=O)[C@H]5O[C@]54[C@]2(C)C(=O)C[C@@H]13` the outcome was “inactive” and the max response was -3.61% (inactive) and 0.55% (inactive).
With `CN(C)CCOC(c1ccccc1)c1ccccc1` the outcome was “inactive” and the max response was 4.19% (inactive) and -2.75% (inactive).
For `NCCCCCC(=O)O`, the max response was 14.6% (inactive) and 4.29% (inactive).
In the case of `CN1CCC(=C2c3ccccc3C=Cc3ccccc32)CC1`, the max response is reported as 25.1% (inactive) and -12.3% (inactive).
For `O=C1Cc2cc(CCN3CCN(c4nsc5ccccc45)CC3)c(Cl)cc2N1`, the max response was 2.45% (inactive) [middle of 4 runs].
For `Cc1cn([C@H]2C=C[C@@H](CO)O2)c(=O)[nH]c1=O`, the outcome was “inactive”.
In the case of `Cc1cc(C(C)(C)C)c(O)c(C)c1CC1=NCCN1`, the max response is reported as 1.72% (inactive) and -15.7% (inactive).
In the case of `COc1nc(C)nc(Cl)c1NC1=NCCN1`, the max response is reported as 11.6% (inactive) and 7.19% (inactive).
In the case of `CN1CCN(C2=Nc3cc(Cl)ccc3Nc3ccccc32)CC1`, the max response is reported as 6.37% (inactive).
`CN(C)c1nc(N(C)C)nc(N(C)C)n1` was tested, and the max response was 0.844% (inactive) and 0.45% (inactive).
With `Clc1ccccc1C(c1ccccc1)(c1ccccc1)n1ccnc1` the max response was -12.5% (inactive).
For `CNCCCC12CCC(c3ccccc31)c1ccccc12`, the max response was 3.46% (inactive).
For `O=C1c2c(O)ccc(O)c2C(=O)c2c(NCCNCCO)ccc(NCCNCCO)c21`, the Potency was 0.296 µM (active).
For `Nc1nnc(-c2cccc(Cl)c2Cl)c(N)n1`, the max response was 6.78% (inactive) and 8.12% (inactive).
For `CC(C)(Oc1ccc(C2CC2(Cl)Cl)cc1)C(=O)O` (stereo unspecified), the outcome was “inactive”.
With `C[C@@H]1CC(=O)NN=C1c1ccc(NN=C(C#N)C#N)cc1` the max response was -4.37% (inactive).
`NCCc1cnc[nH]1` was tested, and the max response was -8.33% (inactive) and the outcome was “inactive”.
In the case of `CC12CC3CC(C)(C1)CC(N)(C3)C2`, the max response is reported as 0.442% (inactive).
In the case of `COc1ccc2c(c1)c(CC(=O)O)c(C)n2C(=O)c1ccc(Cl)cc1`, the max response is reported as 0.589% (inactive) and -8.59% (inactive).
In the case of `Clc1ccc(C(c2ccccc2Cl)C(Cl)Cl)cc1` (stereo unspecified), the max response is reported as -10.1% (inactive) and -1.61% (inactive).
With `CC1COc2c(N3CCN(C)CC3)c(F)cc3c(=O)c(C(=O)O)cn1c23` (stereo unspecified) the outcome was “inactive” and the max response was 21.2% (inactive).
